Compounds with a hit are over-represented: about 27% of the library has one in this group of screens.
CYP2C19 inh: blocks human cytochrome P450 2C19; CYP2C19 Supersomes, luciferin-H EGE luminescence, 30 min; 96,000 compounds, 21% hits; inhibition, % at 5 µM; AID 778;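 active = CYP2C19 inhibition above a set limit at 5 µM in the primary screen, cut at about 50% in these data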;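 note: plate controls were negative control wells for no effect and 2.5 mM tranylcypromine positive control for full effect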
sEH act: activators of human soluble epoxide hydrolase. P34913. activation, % at 2 µM. 91,000 compounds, 0.04% hits. purified human sEH enzymatic activity, activator screen; in the data active = activation above about 37%
CYP2C9 activ: activators of human CYP2C9. P11712. AID 1024. 96,000 compounds, 1.4% hits. activation factor at 5 µM. recombinant CYP2C9, luciferin-H conversion, luminescence; active compounds read high; factor 1 = untreated enzyme, 0 = blocked;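 active = activation factor of 2 or more for CYP2C9 at a 5 µM dose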;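 note: 0 = sulfaphenazole-blocked wells and 1 = vehicle-only wells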
Target sequence (P11712 whole entry, looked up): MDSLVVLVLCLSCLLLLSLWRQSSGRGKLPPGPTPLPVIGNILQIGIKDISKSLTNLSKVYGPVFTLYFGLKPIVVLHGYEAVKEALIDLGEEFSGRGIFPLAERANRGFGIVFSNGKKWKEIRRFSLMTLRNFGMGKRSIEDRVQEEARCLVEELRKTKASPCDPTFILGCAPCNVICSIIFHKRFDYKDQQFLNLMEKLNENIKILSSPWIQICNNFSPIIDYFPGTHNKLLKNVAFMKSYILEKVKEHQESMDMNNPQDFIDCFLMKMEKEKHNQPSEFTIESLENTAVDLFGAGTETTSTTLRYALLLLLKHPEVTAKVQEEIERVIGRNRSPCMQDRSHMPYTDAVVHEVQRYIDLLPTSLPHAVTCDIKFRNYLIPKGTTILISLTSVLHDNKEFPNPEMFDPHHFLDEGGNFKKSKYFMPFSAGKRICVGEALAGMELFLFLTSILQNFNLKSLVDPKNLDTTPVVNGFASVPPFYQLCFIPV
sEH inh: soluble epoxide hydrolase (human) inhibition; AID 707; inhibition, % at 2 µM; 91,000 compounds, 0.34% hits; recombinant human sEH enzymatic activity assay; in the data active = inhibition above about 80%
CYP2C19 act: increases human CYP2C19 enzyme activity. P33261. recombinant CYP2C19, luciferin-H EGE luminescence; active compounds read high; 0 = fully inhibited enzyme, 1 = untreated enzyme. activation factor at 5 µM. 96,000 tested, under 10 active. AID 1025;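 active = activation factor of at least 2 at 5 µM in the primary screen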;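 note: 0 = wells with 2.5 mM tranylcypromine and 1 = vehicle-only wells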
CYP2C9 inhib: human CYP2C9 inhibition | CYP2C9 Supersomes, luciferin-H conversion, luminescence | inhibition, % at 5 µM | 96,000 compounds, 20% hits;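 active = blocking of liver enzyme CYP2C9 beyond about 50% at 5 µM, limit read from the data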
An asterisk follows results filed as active; nt = no result shown.

SMILES	CYP2C19 inh	sEH act	CYP2C9 activ	sEH inh	CYP2C19 act	CYP2C9 inhib
O=C(CSc1ncn[nH]1)N1CCN(S(=O)(=O)c2ccc(Cl)cc2)CC1	45	18	0.5	-16	0.5	45
O=C(CCn1nnc(-c2cccs2)n1)NCc1ccccc1Cl	28	-52	0.4	51	0.7	65*
Cc1oc2nc(SCC(=O)NCCCO)nc(N)c2c1C	6	12	0.9	-10	0.9	12
Cc1ccc(N(C(=O)c2csnn2)C(C(=O)NC(C)(C)C)c2ccncc2)cc1 (stereo unspecified)	22	1	0.9	1	0.8	9
c1ccc(-c2nnc(SCc3nc4ccccc4[nH]3)n2Cc2ccco2)nc1	51*	-4	0.1	6	0.5	90*
COCCn1c(SCC(=O)NC(=O)NCc2ccccc2)nc2ccccc21	50	-7	1.2	6	0.5	-17
COc1c(Cl)cc(Cl)cc1/C=N/n1cnnc1	-2	-1	1	3	1	-1
O=C(C1CCN(S(=O)(=O)c2cccc3nsnc23)CC1)N1CCN(c2ccccc2F)CC1	-6	-8	1.4	5	1.1	-38
CNC(=O)Nc1ccc(Cl)cc1	13	-20	1	23	0.9	-2
O=C1CCCN1CC(CN1CCOCC1)Sc1nnnn1-c1ccccc1 (stereo unspecified)	27	-4	1.1	5	0.7	-6
Cc1cccc(-c2noc(CN(C(=O)c3ccc4c(c3)OCO4)C(C)C)n2)c1	6	-1	0.6	2	0.9	37
Cc1ccc(C(=O)C(OC(=O)CN2C(=O)c3ccccc3C2=O)c2ccccc2)cc1 (stereo unspecified)	44	14	0.8	-15	0.6	18
Cc1cccc(S(=O)(=O)C(C#N)c2nc3ccccc3nc2N2CCOCC2)c1 (stereo unspecified)	29	3	0.4	-6	0.7	56*
CSc1ccc(S(=O)(=O)Nc2ccc(F)cc2)cc1	100*	-6	0.1	10	0	92*
CC(=O)Nc1sc2c(c1CN1CCN(C)CC1)CCCC2	20	6	1.1	-2	0.8	-12
COc1ccc(C(=O)/C=C/Nc2cc(C)on2)cc1	58*	0	0.6	2	0.4	36
N#CC1(Cc2ccc([N+](=O)[O-])cc2)c2ccccc2C=CN1C(=O)c1ccccc1 (stereo unspecified)	68*	10	0.3	-12	0.3	68*
CCOC(=O)N1CCN(C(=O)c2c(-c3ccccc3)noc2C)CC1	40	nt	0.8	nt	0.6	19
COc1ccccc1CNC(=O)C(CCSC)NC(=O)C1CCC(C)CC1 (stereo unspecified)	18	-3	0.8	0	0.8	20
Cc1nc2c(Br)c3nc(C(F)(F)F)[nH]c3c(Br)c2[nH]1	2	-6	0.7	4	1	27
CC1=CN2C(=NC(=O)CC2(C)C(=O)N(CC(=O)NC2CCCC2)c2ccccc2C)C=C1 (stereo unspecified)	nt	2	nt	-2	nt	nt
CC(C)(C)Nc1nc(SCc2ccccc2)nc(N2CCOCC2)n1	75*	-12	0	12	0.3	97*
CS(=O)(=O)N(CC(=O)Nc1ccccc1Sc1ccccc1)C1CCCCC1	24	-2	0.6	4	0.8	42
COC(=O)C1=C(C)NC2=C(C(=O)CCC2)C1c1cccc(C)n1 (stereo unspecified)	9	nt	1.2	nt	0.9	-20
Clc1ccc(OCc2nnc3n2N=C(c2ccc4c(c2)OCCO4)CS3)c(Cl)c1	74*	nt	0	nt	0.3	97*
SMILES	CYP2C19 inh	sEH act	CYP2C9 activ	sEH inh	CYP2C19 act	CYP2C9 inhib
COc1cccc(C2=CC(c3ccc(N(C)C)cc3)n3ncnc3N2)c1 (stereo unspecified)	30	nt	0.5	nt	0.7	53*
COc1cccc(/C(C#N)=C/c2c(-c3ccc(Cl)cc3)nc3c(C)cccn23)c1	55*	6	0.3	-8	0.4	70*
Cc1ccc(CNS(=O)(=O)/C=C/c2ccc3c(c2)OCO3)cc1	99*	nt	0.8	nt	0	19
CS(=O)(=O)NCc1csc(-c2ccccc2)n1	5	nt	0.9	nt	0.9	7
Cc1c(C(=O)OCC(=O)c2ccc3c(c2)OCCO3)oc2ccccc12	14	-10	1.5	10	0.9	-50
O=C(CCC(=O)OCC(=O)c1cccc([N+](=O)[O-])c1)Nc1cccc(Cl)c1Cl	-1	-3	1	5	1	0
CC(=Nc1ccccc1C)C1=C(O)CSC1=O	75*	4	0.8	-2	0.2	23
Cc1nnc(SCC(=O)N2c3ccccc3CC2C)s1 (stereo unspecified)	69*	9	0.9	-8	0.3	14
